Screening results from PubChem.
JMJD2A Tudor inh – qHTS Assay for Inhibitors of JMJD2A-Tudor Domain; Lysine-specific demethylase 4A (Homo sapiens), O75164; AlphaScreen JMJD2A-Tudor / H3K4me3 peptide binding; Potency, µM (titrated, usually from 114 µM), without a hit: top-dose activity change, negative = inhibition, actives largely listed as inhibitors; hit rate 4.4% among 390,000; AID 504339, 2011; further: potency means the concentration at half of the fitted maximal effect; on the % scale 0 is the no-effect control and ±100 the full control effect; nearly all actives have a fitted effect of over 50% in size
CtBP-E1A inh – qHTS Assay for Inhibitors of the CtBP/E1A Interaction; CtBP / adenovirus E1A interaction (AlphaScreen); AlphaScreen GST-E1A/His-CtBP binding, 1536-well; active compounds read low; activity change, % (concentration not given with the values); hit rate 0.49% among 340,000; in the data active means activity change below about -65%; inconclusive means mostly about -30% to -63%; further: on the % scale 0 is the no-effect control and ±100 the full control effect
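GST-E1A and His-tagged CtBP (125 nM each as 5X stock) were preincubated with pin-transferred compound for 2 h at 37 °C in the dark, then glutathione donor and nickel acceptor beads were added for 1 h before AlphaScreen reading.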
HP1b chromo inh – HTS for Inhibitors of HP1-beta Chromodomain Interactions with Methylated Histone Tails; Chromobox protein homolog 1 (Homo sapiens), P83916; AlphaScreen HP1-beta / biotin-H3K9me3 peptide binding; Potency, µM (doses to about 114 µM), for the others: at the highest dose activity change, negative = inhibition, actives largely listed as inhibitors; hit rate 0.56% among 390,000; AID 540317, 2011; further: potency means the concentration at half of the fitted maximal effect; nearly all actives have a fitted effect of over 70% in size
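Compound inhibition of the preformed complex between 50 nM HP1-beta and 50 nM biotinylated H3K9me3 peptide was read by AlphaScreen. Buffer was PBS pH 7.4 with 0.01% Tween-20. Incubations ran 30 min at room temperature, with 10 ug/mL donor/acceptor beads.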
Six1-Eya2 inh – qHTS Assay for Inhibitors of the Six1/Eya2 Interaction. AlphaScreen GST-Six1/His-Eya2 binding, biochemical; active compounds read low. activity change, % (concentration not given with the values). hit rate 0.56% among 360,000; in the data active means activity change below about -65%; inconclusive means mostly about -30% to -63%; further: on the % scale 0 is the no-effect control and ±100 the full control effect
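AlphaScreen luminescence read after one hour at 37 °C in darkness. Pin-transferred compounds met GST-Six1 and His-Eya2 protein (5X stock 250 nM/500 nM) plus glutathione donor and Ni-chelate acceptor beads (5X, 50 ug/mL).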
BAZ2B block – qHTS Assay for Inhibitors of BAZ2B; Bromodomain adjacent to zinc finger domain protein 2B (Homo sapiens), Q9UIF8; AlphaScreen BAZ2B-H3K14Ac peptide displacement; Potency, µM (top dose mostly 114 µM), for the others: at the top dose activity change, negative = inhibition, usual class: inhibitors; hit rate 4.4% among 360,000; AID 504333, 2011; further: potency means the concentration at half of the fitted maximal effect; on the % scale 0 is the no-effect control and ±100 the full control effect; nearly all actives have a fitted effect of over 60% in size
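Complex of BAZ2B and biotin-H3K14Ac (50 nM apiece) forms over 30 min at RT, then faces library compounds up to 110 uM for another 30 min; AlphaScreen beads added, 20 min dark incubation, luminescence read.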
G9a inh – qHTS Assay for Inhibitors of Histone Lysine Methyltransferase G9a; Histone-lysine N-methyltransferase EHMT2 (Homo sapiens), Q96KQ7; G9a H3K9 monomethylation, AlphaScreen, 2 h; Potency, µM (series often up to 102 µM), for inactives: at the highest dose activity, negative = inhibition, actives largely listed as inhibitors; hit rate 8.8% among 350,000; AID 504332, 2011; further: potency means the concentration at half of the fitted maximal effect; on the % scale 0 is the no-effect control and ±100 the full control effect; nearly all actives have a fitted effect of over 75% in size
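Readings reflect AlphaScreen signal from monomethyl-H3K9 antibody detection. HMT at 20 nM; substrate b-H3K9 500 nM; cofactor SAM 20 uM; 2 h RT reaction; compounds tested as titrations in qHTS with 15 min preincubation.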
* = called active by the depositor; ? = inconclusive; nt = no result given; [ ] = remark or other dose. Sampled rows, rich in hits. Any-hit rate of the full collection: about 10%. Unless noted, the call rests on the fitted dose curve; in most records, active means well fitted inhibition curve with a large enough effect; inconclusive means small, poorly fitted or top-dose-only effect; inactive means no such curve, though single readings can be large or run the other way.

SMILES	JMJD2A Tudor inh	CtBP-E1A inh	HP1b chromo inh	Six1-Eya2 inh	BAZ2B block	G9a inh
COc1ccc(CN2CCCN(C)CC2)c(OC)c1C	8.9µM*	-1	?	0	?	nt
O=C(Nc1cc(Cl)cc(Cl)c1)c1ccc(F)c(S(=O)(=O)NC2CCCC2)c1	-21%	nt	35%	nt	0%	0%[59 µM]
CC(C)c1ccc(C2NC(=O)NC3=C2CCc2ccccc23)cc1 (centres undefined)	-16%	-6	21%	-8	-7%	32µM*
Cc1nn(C)c(Cl)c1S(=O)(=O)N[C@@H](c1ccccc1)[C@]1(C)C[C@H]1[C@@H](C)C(=O)Nc1ccc2ccccc2c1	-18%	-4	24%	3	-25%	50µM*
COc1cc(/C=N/NC(=O)CSc2cc(C)c(Br)cc2C)ccc1O	2%	-4	15%	-1	4%	2%
Cc1cccc(C)c1OCC(O)CN1CCN(c2ccccc2)CC1 (centres undefined)	-19%	-5	32%	-10	?	71µM*
CSc1ncc(C(=O)Nc2ccc(C)c(Cl)c2)c(-c2ccccc2)n1	-18%	nt	39%	nt	-1%	-3%[59 µM]
O=C(CSc1nnc(-c2ccccc2O)o1)N1CCOCC1	56µM*	-5	-20%	3	79µM*	-11%
CCOc1ccc(NC(=O)CC2C(=O)N(c3ccccc3)C(=O)N2C2CCCC2)cc1 (centres undefined)	-16%	nt	61%	nt	-10%	?
COc1cccc(CNCCCSc2nnnn2C)c1OC	3%	nt	49%	nt	-16%	6%[59 µM]
Cc1ccc(-c2cc(NC(=O)COc3ccc(Cl)cc3C)on2)cc1	-22%	nt	7%	nt	-2%	-7%[59 µM]
CCOC(=O)c1cc(-c2ccccc2)n(-c2cccc(C(=O)N(C)c3ccc(C)cc3)c2)c1C	?	nt	-10%	nt	?	16µM*
CCCNC(=O)Cn1c(=O)/c(=C/c2ccc(-c3cccc([N+](=O)[O-])c3)o2)s/c1=C\C(=O)C(C)(C)C	-19%	-2	7%	-2	nt	nt
CCCCn1c(-c2ccc([N+](=O)[O-])cc2)n[nH]c1=S	7.9µM*	-3	?	3	-5%	?
COc1ccc(-c2oc3cccnc3c2C#CC2(O)CCCCC2)cc1	-11%	-13	64%	9	-29%	28µM*
CSCCC(NC(=O)c1ccccc1)C(=O)Nc1ccc(C)cc1 (centres undefined)	-20%	3	27%	5	-14%	-1%[59 µM]
CCOCc1nnc(NC(=O)c2c(-c3ccccc3)noc2C)s1	-28%	13	-23%	5	-2%	32µM*
O=S(=O)(c1ccc(F)cc1)N1CCN(c2nc(-c3ccccc3)nc3ccccc23)CC1	-31%	nt	1%	nt	nt	nt
CN(C)C(=O)CSc1nc2ccccc2n1CC(=O)N1CCN(c2ccccc2)CC1	-14%	0	22%	1	-30%	13%[59 µM]
CNS(=O)(=O)c1cn(CC(=O)Nc2ccc(C(C)=O)cc2)cc1S(=O)(=O)NC	1%	nt	31%	nt	-13%	-1%[59 µM]
O=C1C=C(c2c(O)ccc3ccccc23)c2ccccc2C1=O	40µM*	-3	25µM*	-14	nt	nt
Cc1cc(C)nc(SCC(=O)Nc2ccc(N3CCOCC3)cc2)n1	-8%	6	51%	5	-5%	11µM*
Cn1nnnc1Sc1ncnc2scc(I)c12	79µM*	nt	nt	nt	nt	nt
C/C(=N/NC(=O)CNC(=O)c1ccccn1)c1cccc([N+](=O)[O-])c1	0%	1	24%	-3	?	18µM*
CCCCCN1C(C(=O)c2ccccc2)=C(NC(=O)c2ccccc2Cl)c2ccccc2S1(=O)=O	-27%	nt	21%	nt	0%[57.1 µM]	-27%[59 µM]
COc1ccc(-c2cc3c(=O)n(CC(=O)Nc4ccc(Br)c(C)c4)ccn3n2)cc1OC	-4%	nt	35%	nt	0%	21%[59 µM]
